Assay results reported in PubChem BioAssay (NCATS).
Results filed as inconclusive are left out. The source made the active and inactive calls. Unless noted, calls follow the shape of the dose curve; as a rule, active = well fitted curve in the direction sought with a large enough effect; inconclusive = small, poorly fitted or top-dose-only effect, or another doubt; inactive = no such curve, though single readings can be large; an effect the other way counts as inactive or inconclusive.

What was measured:
[1] = tested on: TAB113; assay: qHTS profiling for inhibitors of Plasmodium falciparum proliferation (AID 504749);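 also: 0% = DMSO vehicle and full inhibition = artemisinin control; nearly all actives have a fitted effect of over 60% in size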; settings: P. falciparum in erythrocytes, SYBR Green DNA, 72 h; series mostly up to 28.7 µM
Outline: (§1)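 Readout was DNA-dye fluorescence from lysed cultures, ex 485/em 535 nm. Parasitized red cells had grown 72 h with compound; data scaled between 0.29 uM artemisinin and DMSO wells and corrected using vehicle-only plates.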

[2] = tested on: TAB165; assay: as above; settings: P. falciparum in erythrocytes, SYBR Green DNA, 72 h; series mostly up to 28.7 µM
Outline: as §1

[3] = tested on: W2; assay: as above; settings: P. falciparum in erythrocytes, SYBR Green DNA, 72 h; series mostly up to 28.7 µM
Outline: as §1

[4] = qHTS for Inhibitors of Plasmodium falciparum (GB4) proliferation (AID 504315);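 also: 0% = DMSO vehicle and -100% = 0.29 µM artemisinin control; nearly all actives have a fitted effect of over 50% in size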
Outline: (§2)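 Erythrocytes infected with P. falciparum line (0.3% parasitemia, 2.5% hematocrit final) incubated with compounds 72 h at 37 °C, 5% CO2; SYBR Green lysis buffer added, fluorescence read next day. Normalized to 0.29 uM artemisinin and DMSO.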

[5] = qHTS for Inhibitors of Plasmodium falciparum (CP250) proliferation (AID 504320);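 also: plate controls were DMSO vehicle for no effect and 0.29 µM artemisinin control for full effect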
Outline: as §2

[6] = biological target: Luciferin 4-monooxygenase (Photinus pyralis) (UniProt P08659); assay: Biochemical firefly luciferase enzyme assay for NPC (AID 624030); also: potency is read from the fitted curve at half-maximal effect; nearly all actives have a fitted effect of over 70% in size
Outline: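 Purified P. pyralis luciferase at 10 nM in 50 mM Tris Acetate (final), luminescence read within 5 minutes of enzyme addition to compounds. Activity normalised to PTC124 versus DMSO; concentration-response curves classed by r2, magnitude and activity.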

[7] = S16 Schwann cell viability assay (CellTiter-Glo assay) (AID 624031);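 also: cellular ATP luminescence as a viability measure; plate controls were DMSO-treated cells for no effect and cell-free wells for full effect; nearly all actives have a fitted effect of over 70% in size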
Outline: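 Luminescent ATP read-out (CellTiter-Glo) after 24 h compound exposure of native S16 rat Schwann cells at 37 °C. Signals were normalized between cell-free wells and DMSO-treated cells, set as 0% activity.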

[8] = S16 Schwann cell PMP22 intronic element firefly luciferase assay (AID 624032);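 also: plate controls were DMSO for no effect and PTC124 positive control mean for full effect; nearly all actives have a fitted effect of over 30% in size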
Outline: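 Rat S16 Schwann cells stably carrying firefly luciferase driven by a PMP22 intronic element, in 10% FBS, treated 24 h at 37 C. ONE-Glo luminescence normalized to PTC124 control and DMSO (0%); curves classed by r2, magnitude and activity.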

[9] = S16 Schwann cell PMP22 intronic element beta-lactamase assay (AID 624044; calls by dose curve;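 also: 0% = DMSO and -100% = potassium clavulanate positive control; nearly all actives have a fitted effect of over 15% in size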)
Outline: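 Rat S16 Schwann cells with beta-Lac driven by a PMP22 intronic element, compound-treated 24 h at 37 °C. LiveBLAzer FRET B/G read: 460 nm normalized to potassium clavulanate vs DMSO; 535 nm FRET as viability; concentration-effect curves classified.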

[10] = qHTS profiling for inhibitors of Plasmodium falciparum proliferation (AID 504749);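 also: 0% = DMSO vehicle and full inhibition = artemisinin control; nearly all actives have a fitted effect of over 60% in size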; settings: P. falciparum in erythrocytes, SYBR Green DNA, 72 h, at 28.7 µM (top of the series)
Outline: as §1

[11] = tested on: 3D7; assay: as above; settings: P. falciparum in erythrocytes, SYBR Green DNA, 72 h; series mostly up to 28.7 µM
Outline: as §1

[12] = tested on: AA1029; assay: as above; settings: P. falciparum in erythrocytes, SYBR Green DNA, 72 h; series mostly up to 28.7 µM
Outline: as §1

[13] = tested on: AS120; assay: as above; settings: P. falciparum in erythrocytes, SYBR Green DNA, 72 h; series mostly up to 28.7 µM
Outline: as §1

[14] = tested on: ATS189; assay: as above; settings: P. falciparum in erythrocytes, SYBR Green DNA, 72 h; series mostly up to 28.7 µM
Outline: as §1

[15] = tested on: ATS95; assay: as above; settings: P. falciparum in erythrocytes, SYBR Green DNA, 72 h; series mostly up to 28.7 µM
Outline: as §1

[16] = tested on: C2A; assay: as above; settings: P. falciparum in erythrocytes, SYBR Green DNA, 72 h; series mostly up to 28.7 µM
Outline: as §1

[17] = tested on: CP185; assay: as above; settings: P. falciparum in erythrocytes, SYBR Green DNA, 72 h; series mostly up to 28.7 µM
Outline: as §1

[18] = tested on: CP192; assay: as above; settings: P. falciparum in erythrocytes, SYBR Green DNA, 72 h; series mostly up to 28.7 µM
Outline: as §1

[19] = tested on: CP194; assay: as above; settings: P. falciparum in erythrocytes, SYBR Green DNA, 72 h; series mostly up to 28.7 µM
Outline: as §1

[20] = tested on: CP201; assay: as above; settings: P. falciparum in erythrocytes, SYBR Green DNA, 72 h; series mostly up to 28.7 µM
Outline: as §1

[21] = tested on: CP203; assay: as above; settings: P. falciparum in erythrocytes, SYBR Green DNA, 72 h; series mostly up to 28.7 µM
Outline: as §1

[22] = tested on: CP211; assay: as above; settings: P. falciparum in erythrocytes, SYBR Green DNA, 72 h; series mostly up to 28.7 µM
Outline: as §1

[23] = tested on: CP215; assay: as above; settings: P. falciparum in erythrocytes, SYBR Green DNA, 72 h; series mostly up to 28.7 µM
Outline: as §1

[24] = tested on: CP217; assay: as above; settings: P. falciparum in erythrocytes, SYBR Green DNA, 72 h; series mostly up to 28.7 µM
Outline: as §1

[25] = tested on: CP237; assay: as above; settings: P. falciparum in erythrocytes, SYBR Green DNA, 72 h; series mostly up to 28.7 µM
Outline: as §1

[26] = tested on: CP238; assay: as above; settings: P. falciparum in erythrocytes, SYBR Green DNA, 72 h; series mostly up to 28.7 µM
Outline: as §1

[27] = tested on: CP247; assay: as above; settings: P. falciparum in erythrocytes, SYBR Green DNA, 72 h; series mostly up to 28.7 µM
Outline: as §1

[28] = tested on: CP250; assay: as above; settings: P. falciparum in erythrocytes, SYBR Green DNA, 72 h; series mostly up to 28.7 µM
Outline: as §1

[29] = tested on: CP252; assay: as above; settings: P. falciparum in erythrocytes, SYBR Green DNA, 72 h; series mostly up to 28.7 µM
Outline: as §1

[30] = tested on: CP256; assay: as above; settings: P. falciparum in erythrocytes, SYBR Green DNA, 72 h; series mostly up to 28.7 µM
Outline: as §1

[31] = tested on: CP260; assay: as above; settings: P. falciparum in erythrocytes, SYBR Green DNA, 72 h; series mostly up to 28.7 µM
Outline: as §1

[32] = tested on: CP262; assay: as above; settings: P. falciparum in erythrocytes, SYBR Green DNA, 72 h; series mostly up to 28.7 µM
Outline: as §1

[33] = tested on: CP265; assay: as above; settings: P. falciparum in erythrocytes, SYBR Green DNA, 72 h; series mostly up to 28.7 µM
Outline: as §1

[34] = tested on: CP266; assay: as above; settings: P. falciparum in erythrocytes, SYBR Green DNA, 72 h; series mostly up to 28.7 µM
Outline: as §1

[35] = tested on: CP268; assay: as above; settings: P. falciparum in erythrocytes, SYBR Green DNA, 72 h; series mostly up to 28.7 µM
Outline: as §1

[36] = tested on: CP269; assay: as above; settings: P. falciparum in erythrocytes, SYBR Green DNA, 72 h; series mostly up to 28.7 µM
Outline: as §1

[37] = tested on: CP286; assay: as above; settings: P. falciparum in erythrocytes, SYBR Green DNA, 72 h; series mostly up to 28.7 µM
Outline: as §1

[38] = tested on: CP291; assay: as above; settings: P. falciparum in erythrocytes, SYBR Green DNA, 72 h; series mostly up to 28.7 µM
Outline: as §1

[39] = tested on: CP297; assay: as above; settings: P. falciparum in erythrocytes, SYBR Green DNA, 72 h; series mostly up to 28.7 µM
Outline: as §1

[40] = tested on: CP305; assay: as above; settings: P. falciparum in erythrocytes, SYBR Green DNA, 72 h; series mostly up to 28.7 µM
Outline: as §1

[41] = tested on: CP315; assay: as above; settings: P. falciparum in erythrocytes, SYBR Green DNA, 72 h; series mostly up to 28.7 µM
Outline: as §1

[42] = tested on: CP325; assay: as above; settings: P. falciparum in erythrocytes, SYBR Green DNA, 72 h; series mostly up to 28.7 µM
Outline: as §1

[43] = tested on: CP329; assay: as above; settings: P. falciparum in erythrocytes, SYBR Green DNA, 72 h; series mostly up to 28.7 µM
Outline: as §1

[44] = tested on: DIV14; assay: as above; settings: P. falciparum in erythrocytes, SYBR Green DNA, 72 h; series mostly up to 28.7 µM
Outline: as §1

[45] = tested on: DIV30; assay: as above; settings: P. falciparum in erythrocytes, SYBR Green DNA, 72 h; series mostly up to 28.7 µM
Outline: as §1

[46] = tested on: Dd2; assay: as above; settings: P. falciparum in erythrocytes, SYBR Green DNA, 72 h; series mostly up to 28.7 µM
Outline: as §1

[47] = tested on: ECU; assay: as above; settings: P. falciparum in erythrocytes, SYBR Green DNA, 72 h; series mostly up to 28.7 µM
Outline: as §1

[48] = tested on: FAB9; assay: as above; settings: P. falciparum in erythrocytes, SYBR Green DNA, 72 h; series mostly up to 28.7 µM
Outline: as §1

[49] = tested on: GB4; assay: as above; settings: P. falciparum in erythrocytes, SYBR Green DNA, 72 h; series mostly up to 28.7 µM
Outline: as §1

[50] = tested on: HB3; assay: as above; settings: P. falciparum in erythrocytes, SYBR Green DNA, 72 h; series mostly up to 28.7 µM
Outline: as §1

[51] = tested on: ICS; assay: as above; settings: P. falciparum in erythrocytes, SYBR Green DNA, 72 h; series mostly up to 28.7 µM
Outline: as §1

[52] = tested on: JCK; assay: as above; settings: P. falciparum in erythrocytes, SYBR Green DNA, 72 h; series mostly up to 28.7 µM
Outline: as §1

[53] = tested on: N140; assay: as above; settings: P. falciparum in erythrocytes, SYBR Green DNA, 72 h; series mostly up to 28.7 µM
Outline: as §1

[54] = tested on: P93_24; assay: as above; settings: P. falciparum in erythrocytes, SYBR Green DNA, 72 h; series mostly up to 28.7 µM
Outline: as §1

[55] = tested on: P94_40; assay: as above; settings: P. falciparum in erythrocytes, SYBR Green DNA, 72 h; series mostly up to 28.7 µM
Outline: as §1

[56] = tested on: PAD; assay: as above; settings: P. falciparum in erythrocytes, SYBR Green DNA, 72 h; series mostly up to 28.7 µM
Outline: as §1

[57] = tested on: PC15; assay: as above; settings: P. falciparum in erythrocytes, SYBR Green DNA, 72 h; series mostly up to 28.7 µM
Outline: as §1

[58] = tested on: PC26; assay: as above; settings: P. falciparum in erythrocytes, SYBR Green DNA, 72 h; series mostly up to 28.7 µM
Outline: as §1

[59] = tested on: PC49; assay: as above; settings: P. falciparum in erythrocytes, SYBR Green DNA, 72 h; series mostly up to 28.7 µM
Outline: as §1

[60] = tested on: SC27B; assay: as above; settings: P. falciparum in erythrocytes, SYBR Green DNA, 72 h; series mostly up to 28.7 µM
Outline: as §1

[61] = tested on: TAB109; assay: as above; settings: P. falciparum in erythrocytes, SYBR Green DNA, 72 h; series mostly up to 28.7 µM
Outline: as §1

Chain of Luciferin 4-monooxygenase (Photinus pyralis) (P08659 whole entry, looked up): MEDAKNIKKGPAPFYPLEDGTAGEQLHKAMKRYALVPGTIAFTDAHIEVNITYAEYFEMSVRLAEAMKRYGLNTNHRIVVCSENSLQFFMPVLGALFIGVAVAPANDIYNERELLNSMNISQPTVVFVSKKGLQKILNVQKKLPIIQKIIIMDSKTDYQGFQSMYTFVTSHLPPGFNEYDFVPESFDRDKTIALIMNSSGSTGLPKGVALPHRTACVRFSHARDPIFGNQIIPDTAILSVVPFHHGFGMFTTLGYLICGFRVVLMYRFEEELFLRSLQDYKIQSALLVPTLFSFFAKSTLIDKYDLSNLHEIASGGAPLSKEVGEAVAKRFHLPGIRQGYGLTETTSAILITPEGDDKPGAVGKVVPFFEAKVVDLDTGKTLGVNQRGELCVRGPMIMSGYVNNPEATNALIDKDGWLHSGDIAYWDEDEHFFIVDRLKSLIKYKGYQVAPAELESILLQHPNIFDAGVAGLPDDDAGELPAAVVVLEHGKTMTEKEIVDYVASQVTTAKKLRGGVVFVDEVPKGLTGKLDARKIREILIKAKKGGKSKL

CC(N)C(=O)NCC(=O)NC1CSSCC(C(=O)O)NC(=O)C(CO)NC(=O)C(C(C)O)NC(=O)C(Cc2ccccc2)NC(=O)C(C(C)O)NC(=O)C(CCCCN)NC(=O)C(Cc2c[nH]c3ccccc23)NC(=O)C(Cc2ccccc2)NC(=O)C(Cc2ccccc2)NC(=O)C(CC(N)=O)NC(=O)C(CCCCN)NC1=O (centres undefined)
inactive: Potency [1] | Potency [2] | Potency [3]

CC(CCN1CCCCc2nc(C)c(C)cc21)=NO[C@@H](C)c1cn([C@H](CO)Cc2ccccc2)nn1
inactive: Potency [4] | Potency [5]

O=C1/C(=C\c2cccs2)CCC/C1=C/c1cccs1
inactive: Potency [7] | Potency [8] | Potency [9] | activity, negative = inhibition ([10]; parasite line A) 0.948% | activity, negative = inhibition ([10]; parasite line B) 10.7% | Potency [11] | Potency [12] | Potency [13] | Potency [14] | Potency [15] | Potency [16] | Potency [17] | Potency [18] | Potency [19] | Potency [20] | Potency [21] | Potency [22] | Potency [23] | Potency [24] | Potency [25] | Potency [26] | Potency [27] | Potency [28] | Potency [29] | Potency [30] | Potency [31] | Potency [32] | Potency [33] | Potency [34] | Potency [35] | Potency [36] | Potency [37] | Potency [38] | Potency [39] | Potency [40] | Potency [41] | Potency [42] | Potency [43] | Potency [44] | Potency [45] | Potency [46] | Potency [47] | Potency [48] | Potency [49] | Potency [50] | Potency [51] | Potency [52] | Potency [53] | Potency [54] | Potency [55] | Potency [56] | Potency [57] | Potency [58] | Potency [59] | Potency [60] | Potency [61] | Potency [1] | Potency [2]
active: Potency [6] 5.73 µM
